Reference: PubChem BioAssay (NCATS)
Records with an inconclusive call do not appear. Active and inactive are the calls of the source. Calls come from the whole dose curve. Starred links: 1 amine or outer side, 2 acyl side, 3 side chain; linkers in the order of their positions; H or OH if unused. Positions of bridges follow the written chain, without caps; N, C: chain ends. Non-standard residues stand in square brackets, D forms with d. Residues, ends and D or L forms follow the SMILES beside them. Groups on a side chain read outwards from the residue. ξ: configuration not given here. *: point of attachment. Phe(3R-OH) = O=C([C@@H](N[*:1])[C@H](O[*:3])c1ccccc1)[*:2]; NMeTrp(4-OMe) = CN[C@@H](Cc1c[nH]c2cccc(OC)c12)C(=O)O; ξThr(3R)(O-yl) = C[C@@H](O[*:3])C(N[*:1])C(=O)[*:2]; Phg(4-OMe) = COc1ccc([C@H](N)C(=O)O)cc1; d(aIle) = CC[C@H](C)[C@@H](N)C(=O)O; d(aThr) = C[C@@H](O)[C@@H](N)C(=O)O; NMeThr(3ξ) = CN[C@H](C(=O)O)C(C)O; NMeF = CN[C@@H](Cc1ccccc1)C(=O)O; NMeL = CN[C@@H](CC(C)C)C(=O)O; NMeV = CN[C@H](C(=O)O)C(C)C; ξIle = CC[C@H](C)C(N)C(=O)O; Isobutyryl = CC(C)C(=O)*; Octanoyl = CCCCCCCC(=O)*; ξV = CC(C)C(N)C(=O)O

Assay: qHTS for inhibitors of Rabies Virus screened against the NCATS CANVASS Library (AID 1347402)
Conditions: Rabies virus infection cell assay; series mostly up to 45.9 µM

| SMILES | outcome |
| --- | --- |
| CO[C@@H]1[C@H](O)[C@@H](C)O[C@@H](OC[C@H]2/C=C/C=C/C(=O)C(C)C[C@H](C)C(O[C@@H]3O[C@H](C)CC4(OC(=O)O[C@@H]4C)C3O)[C@@H](C)/C=C/C(=O)OC2C)[C@@H]1OC (stereo not given in full) | inactive |
| C=C1CCC2C(C)(C(=O)O)CCC(CC/C(C)=C/C(=O)NC(CCC(N)=O)C(=O)O)[C@@]2(C)C1 (stereo not given in full) | inactive |
| CC1(C)CCC[C@]2(C)[C@@H]1CC[C@@]13C[C@@H](CC[C@H]12)C(C)(O)C3 (stereo not given in full) | inactive |
| C=C1/C=C\C(CCC)=C\c2csc(n2)C(C)NC(=O)C[C@@]2(CC(=O)O)CCC(=C)[C@H](C1)S2 (stereo not given in full) | inactive |
| C[C@@]12C[C@@H](C[C@@H]3C(=O)O[C@@H](c4ccoc4)[C@H](OC(=O)c4ccccc4)[C@@H]31)OC2=O | inactive |
| CC[C@H](C)[C@H]1NC(=O)[C@@H](NC(=O)C(C)C)[C@@H](C)OC(=O)[C@H](COC(=O)CNC(C)=O)NC(=O)[C@@H]([C@@H](C)O)NC(=O)[C@H](Cc2ccccc2)N(C)C(=O)[C@H](c2ccc(OC)cc2)NC1=O (Isobutyryl-T[d(aIle)][Phg(4-OMe)][NMeF][d(aThr)]S([Gly-Ac]); ester 1-C) | inactive |
| C/C=C1/CC[C@@H]2c3[nH]c4ccccc4c3CCN2C1 | inactive |
| Cc1cc(O)cc2c1C(=O)c1c(O)cc(O)cc1C2=O | inactive |
| CCCCCCCC(=O)N[C@@H](CC(C)C)C(=O)N[C@H](C=O)CCC(=O)O (Octanoyl-Leu-Glu-aldehyde) | inactive |
| Oc1ccc(/C=C2/c3cc(O)cc(O)c3C(c3ccc(O)cc3)[C@H]2c2cc(O)cc(O)c2)cc1 (stereo not given in full) | inactive |
| C=C1C[C@@]23C=CC(=O)[C@@](C)(CCC(=O)Nc4c(O)ccc(C(=O)O)c4O)C2C[C@@H]1CC3O (stereo not given in full) | inactive |
| C=C[C@]1(C)CC[C@@H]([C@H](C)C(=O)/C=C/C(C)(C)O)O1 | inactive |
| CN1C(=O)C2C(N=CN2C)N(C)C1=O (stereo not given) | inactive |
| COC1C(C)OC(OCC23C[C@@H]4[C@H](C)CC[C@H]4C4(C=O)CC2C=C(C(C)C)C34C(=O)O)[C@@H](O)[C@H]1O (stereo not given in full) | inactive |
| CC[C@H](C)C(NC(=O)[C@@H](NC)C(C)C)C(=O)NC1C(=O)N(C)[C@@H](C(C)O)C(=O)N[C@@H](C(C)C)C(=O)N(C)[C@@H](CC(C)C)C(=O)NC(C(C)C)C(=O)N(C)[C@@H](C(C)C)C(=O)N(C)[C@@H](Cc2c[nH]c3cccc(OC)c23)C(=O)N[C@@H](C(C)C)C(=O)N[C@@H]([C@H](O)c2ccccc2)C(=O)N[C@@H](C(C)C)C(=O)O[C@@H]1C (stereo partly drawn) (H-[NMeV][ξIle][ξThr(3R)(O-yl)][NMeThr(3ξ)]V[NMeL][ξV][NMeV][NMeTrp(4-OMe)]V[Phe(3R-OH)]V; ester 3-C) | inactive |
| Cc1occ2c1C(=O)c1c(cc(O)c(O)c1O)C2=O | inactive |
| CCCCCCCCC[C@@H]1C[C@@H]2CC[C@H]3[C@@H](C(=O)OCCCCN=C(N)N)[C@@H](C)N=C(N1)N23 | inactive |
| COC(=O)c1cccc2oc(-c3cccc4oc(-c5c(C)cccc5O)nc34)nc12 | inactive |
| O=C1CC(c2ccc(O)cc2)Oc2ccccc21 (stereo not given) | inactive |
| C[C@]12CCC[C@](C)(C(=O)O)[C@@H]1CC[C@@]1(C)c3cocc3CC[C@H]21 | inactive |
| CC1(C)C=Cc2c(ccc3c2OC[C@@H](c2ccc(O)cc2O)C3)O1 | inactive |
| COc1ccc(-c2oc3cc(OC)cc(OC)c3c(=O)c2O)cc1 | inactive |
| O=C(O)[C@@]12CO[C@@]3(O)C4CCN(CC[C@H]31)[C@H]4c1c2[nH]c2ccccc12 | inactive |
| C=C[C@@]1(C)CC[C@@H]([C@H](C)C(=O)/C=C/C(C)C)O1 | inactive |
| C=C[C@]1(C)CC[C@@H]([C@H](C)C(=O)OCC)O1 | inactive |
| O=Cc1ccc2n1C[C@]1(C[C@H](O)[C@@H](CO)O1)OC2 | inactive |
| COc1cc(/C=C2/C(=O)N(c3ccc(O)cc3C(=O)O)[C@H](c3ccc(O)c(OC)c3)C2C(=O)Nc2ccc(O)cc2C(=O)O)ccc1O (stereo not given in full) | inactive |
| C1=C2CCCN[C@@H]2[C@@H]2CCN3CCCC[C@@H]3[C@H](C1)C2 | inactive |
| C[C@@]12CCC[C@@](C)(C(=O)O)[C@H]1CC[C@]13C[C@H]4C[C@H](O[C@@]4(C)C1)[C@H]32 | inactive |
| C=C1C[C@@]23C=CC(=O)[C@@](C)(CCC(=O)Nc4c(O)ccc(C(=O)O)c4O)C2C[C@@H]1CC3 (stereo not given in full) | inactive |
